# Assay results from PubChem BioAssay (NCI).
# About 83,000 compounds went through this panel and 20% of them were active in at least one assay; those are over-represented in the sample as a whole.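 In brief: 96-well plates, 48 h treatment, single concentration, percent growth endpoint.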 Active and inactive are the calls of the source. Rule for the calls: active = growth percent below 10; inactive = the rest.
# Tested on: SF-268 CNS
# Assay: NCI-60 one-dose screen, 48 h (100 = growth as untreated, 0 = no growth, -100 = all killed)
# Details: 10 µM unless noted
row,SMILES,growth
1,COc1cc(NCCCN=C(N)N)c2ncccc2c1,25.2% (inactive)
2,ClCCN(CCCl)c1nc(Cl)c(C2CC(c3ccccc3)=NN2c2cc(Cl)cc(Cl)c2)s1 (stereo not given),96.7% (inactive)
3,CCCCCCCC(=O)OCC(=O)[C@]1(O)Cc2c(O)c3c(c(O)c2[C@@H](OC2CC(N)C(O)C(C)O2)C1)C(=O)c1c(OC)cccc1C3=O (stereo not given in full),-82.1% (active)
4,COC[C@@H]1C[C@@]2(C)[C@@H](CC[C@@H]3[C@@H]2CC[C@@]2(C)[C@H]3CC[C@]2(C)O)CC1=O,102% (inactive)
5,C[C@]12CC[C@@H]3c4ccc(Oc5nc(N6CC6)nc(N6CC6)n5)cc4CC[C@H]3[C@@H]1CCC2=O,29.9% (inactive)
6,O=C1OCC2=C1C(c1ccccc1)c1cc3c(cc1N2)OCO3 (stereo not given),10.4% (inactive)
7,CCC1(C)CC(CCNCc2ccccc2O)(c2ccc(C)cc2)CCO1 (stereo not given),105% (inactive)
8,ClCCN(CCCl)Cc1ccc(Nc2ccnc3cc(Cl)ccc23)cc1,25.3% (inactive)
9,c1ccc(Nc2nc(-c3ccccc3)c[se]2)cc1,95.7% (inactive)
10,CCN(CC)CCOC(=O)C(OC(C)C)(c1ccccc1)c1ccccc1,93% (inactive)
11,CCCc1cc(O)c2c3c(c(=O)oc2c1)CN(C)CC3,37% (inactive)
12,ClCCN(CCCl)c1ccc(/C=N/Nc2ncnc3nc[nH]c23)cc1,58.9% (inactive)
13,CCC1(C(C)C)C(=O)NC(=S)NC1=O,96.1% (inactive)
14,CC(C)(N)Cc1ccccc1,113% (inactive)
15,CC1(C)N=C(N)N=C(N)N1c1cccc(CCCCc2ccc(Cl)c(S(=O)(=O)F)c2)c1,35.9% (inactive)
